Rows were chosen to be rich in hits. Some 19% of all compounds tested hit in one or more screens of this group.
TDP1 cell CPT – qHTS for Inhibitors of human tyrosyl-DNA phosphodiesterase 1 (TDP1): qHTS in cells in presence of CPT | AID 686979, 2013 | Potency, µM (series often up to 46.2 µM), hits mostly inhibitors | chicken DT40 Tdp1-/-;hTDP1 cells + 20 nM CPT, ATP luminescence, 48 h | 12% of 420,000 active; further: nearly all actives have a fitted effect of over 55% in size
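Cell growth measured by CellTiter-Glo luminescence after a minimum 48 h, 37 C compound exposure with 20 nM CPT in Tdp1-knockout DT40 cells stably expressing hTDP1, seeded 400/well; qHTS titration format.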
TDP1 cell noCPT – qHTS for Inhibitors of human tyrosyl-DNA phosphodiesterase 1 (TDP1): qHTS in cells in absence of CPT; DT40 Tdp1-/- hTDP1 cells, no CPT, ATP luminescence, 48 h; 15% of 420,000 active; Potency, µM (titrated, usually from 46.2 µM), actives largely listed as inhibitors; AID 686978, 2013; further: nearly all actives have a fitted effect of over 55% in size
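Growth of hTDP1-complemented DT40 Tdp1-knockout cells is measured by ATP luminescence after at least 48 hr compound exposure at 37 °C, with DMSO substituting for the 20 nM CPT used in the parallel screen.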
IL-1B inflam inh – qHTS for Inhibitors of Inflammasome Signaling: IL-1-beta AlphaLISA Primary Screen; THP-1 LPS/ATP IL-1B secretion, AlphaLISA, 16 h; active compounds read low; 4.7% of 360,000 active; activity change, % at 57.5 µM; in the data active means activity change below about -50%; inconclusive means mostly about -30% to -49%
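THP-1 cells pretreated 1 hr with compounds (up to 57.5 uM final), then stimulated with LPS (250 ng/mL final) plus ATP (1.25 mM final); secreted IL-1B measured by AlphaLISA after 16 hr, decreased signal indicating inhibition.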
HT1080-NT tox – qHTS for induction of synthetic lethality in tumor cells producing 2HG: qHTS for the HT-1080-NT fibrosarcoma cell line | Potency, µM (highest dose often 46.1 µM), usual class: cytotoxic | HT-1080-NT fibrosarcoma viability, CellTiter-Glo ATP luminescence, 48 h | 1.6% of 360,000 active;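 further: NT is the 2HG producing partner of a matched IDH1 knockdown line; nearly all actives have a fitted effect of over 55% in size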
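A 48-hour cytotoxicity screen used HT-1080-NT cells plated 2 hours before compound delivery. ATP-based CellTiter-Glo luminescence measured viability, normalized to DMSO and no-cell controls.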
HT1080 IDH1KD tx – qHTS for induction of synthetic lethality in tumor cells producing 2HG: qHTS for the HT-1080-IDH1KD cell line | Potency, µM (doses to about 46.1 µM), hits mostly cytotoxic | AID 686971, 2013 | 2% of 360,000 active | HT-1080 IDH1 knockdown viability, ATP luminescence, 48 h
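IDH1KD HT-1080 cells, 750/well, RPMI + 5% FBS; compound pinned after 2 h settling; 48 h, 37 °C; CellTiter-Glo luminescence; % activity normalised to DMSO and no-cell wells; curves fitted, classed by r2 and efficacy.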
Large screens that a line does not name were inactive. Unless noted, the call rests on the fitted dose curve; in most records, active means well fitted curve in the direction sought with a large enough effect; inconclusive means small, poorly fitted or top-dose-only effect, or another doubt; inactive means no such curve, though single readings can be large; an effect the other way counts as inactive or inconclusive.

Cc1cc(C2=NNC(=Nc3ccccc3)SC2)c(C)n1C	TDP1 cell CPT inconclusive, TDP1 cell noCPT inconclusive
COc1ccc(CN2CCN(c3ncccn3)CC2)c(C)c1C	TDP1 cell noCPT inconclusive
CC(Oc1ccc(Cl)cc1)c1ccnn1S(=O)(=O)c1ccccc1 (stereo unspecified)	none
Oc1ccc(C[C@@H]2CNCCN2CC2(c3ccccc3)CC2)cc1	TDP1 cell CPT inconclusive, TDP1 cell noCPT inconclusive, IL-1B inflam inh inconclusive
CCCCn1nnnc1C1(C)CCC(=O)N1Cc1cccnc1 (stereo unspecified)	none
CSCC[C@H](NC(=O)[C@H]1CC[C@H](CNC(=O)[C@@H](N)Cc2ccccc2)CC1)C(=O)O	none
Cc1nc(C(=O)NC2CCCCC2)sc1C1(C)CC(c2cccc([N+](=O)[O-])c2)=NO1 (stereo unspecified)	TDP1 cell CPT inconclusive, TDP1 cell noCPT 23µM
CCCCCCOC(=O)C1=C(C)NC(=O)NC1c1ccc2c(c1)OCO2 (stereo unspecified)	none
CCn1c(=O)cc(OCC(=O)N2CCN(c3ccc(OC)cc3)CC2)c2ccccc21	TDP1 cell CPT 21µM (no result: IL-1B inflam inh, HT1080-NT tox, HT1080 IDH1KD tx)
O=S(=O)(c1ccc(Cl)cc1)N1CCCC(c2nc(-c3ccc(F)cc3)no2)C1 (stereo unspecified)	TDP1 cell CPT 14.6µM, TDP1 cell noCPT inconclusive
O=C1CCCCC1CCc1ccncc1 (stereo unspecified)	none
COc1ccc(N(CC(=O)NCc2ccncc2)S(=O)(=O)c2ccc(C)c([N+](=O)[O-])c2)cc1	TDP1 cell CPT inconclusive
COc1ccccc1NC(=O)Nc1nc(CC(=O)N2CCN(c3ccccc3)CC2)cs1	TDP1 cell CPT 16µM, TDP1 cell noCPT inconclusive, IL-1B inflam inh inconclusive
COc1ccc(C)cc1NC(=O)CCNS(=O)(=O)c1cccc(C(F)(F)F)c1	TDP1 cell CPT inconclusive
COc1ccc(-c2[nH]c(-c3ccc(F)cc3)nc2SCC(=O)Nc2ccc(OC)c(OC)c2)cc1	TDP1 cell CPT 16µM, TDP1 cell noCPT inconclusive (no result: IL-1B inflam inh, HT1080-NT tox, HT1080 IDH1KD tx)
O=C(/C=C/c1cccs1)Nc1ccncc1	TDP1 cell noCPT inconclusive, IL-1B inflam inh inconclusive
CC(NC(=O)c1cc(F)ccc1F)c1nnc2n1CCN(Cc1cccs1)CC2 (stereo unspecified)	none (no result: IL-1B inflam inh, HT1080-NT tox, HT1080 IDH1KD tx)
Cc1cccc2cc3c(NC(=O)c4ccccn4)nn(C)c3nc12	TDP1 cell CPT inconclusive, TDP1 cell noCPT 9.2µM, HT1080-NT tox inconclusive, HT1080 IDH1KD tx inconclusive
CCCOc1ccc(C(=O)Nc2ccc(S(=O)(=O)N3C[C@@H]4C[C@@H](C3)c3cccc(=O)n3C4)cc2)cc1	TDP1 cell CPT inconclusive, TDP1 cell noCPT 13µM, HT1080-NT tox 8.2µM, HT1080 IDH1KD tx inconclusive
c1ccc(Nc2ccccc2)cc1	none
COc1ccc(S(=O)(=O)N2CCCC2CNC(=O)C(=O)NCc2ccccc2)cc1 (stereo unspecified)	TDP1 cell CPT inconclusive, TDP1 cell noCPT inconclusive
CCOC(=O)c1nnn(CC(=O)Nc2cc(C)cc(C)c2)c1C(=O)OCC	TDP1 cell noCPT inconclusive (no result: IL-1B inflam inh, HT1080-NT tox, HT1080 IDH1KD tx)
COc1cccc(OCc2nc3ccccc3[nH]2)c1	TDP1 cell CPT 13µM, TDP1 cell noCPT inconclusive
CCOc1ccc(Oc2ccc(S(=O)(=O)N3CCOCC3)cc2N)cc1	TDP1 cell CPT inconclusive, TDP1 cell noCPT inconclusive
O=C1COc2ccc(C(=O)c3ccccc3C(=O)NCc3ccccc3)cc2N1	TDP1 cell CPT inconclusive, TDP1 cell noCPT inconclusive
CCCCn1nnnc1C(C1CC1)N1CCN(C/C=C/c2ccccc2)CC1 (stereo unspecified)	TDP1 cell CPT inconclusive, TDP1 cell noCPT 16µM
CN(C)CCCNC(=O)C[C@H]1C[C@H](C(=O)N2CCCCC2)[C@@]2(CCc3ccccc3)c3[nH]c4cc(-c5ccco5)ccc4c3CCN2C1=O	TDP1 cell CPT inconclusive, TDP1 cell noCPT inconclusive, HT1080-NT tox 25.9µM, HT1080 IDH1KD tx inconclusive
COc1cccc(OC)c1OCCCOc1ccc([N+](=O)[O-])cc1Cl	TDP1 cell CPT inconclusive, TDP1 cell noCPT inconclusive, IL-1B inflam inh inconclusive
Cc1[nH]c2ccccc2c1C(=O)CN1C(=O)NC2(CC(C)CC(C)(C)C2)C1=O (stereo unspecified)	TDP1 cell CPT 15µM, TDP1 cell noCPT inconclusive
Cc1cccc(N2CCN(C(=O)c3ccc4c(c3)N(Cc3cccc(Cl)c3)C(=O)c3ccccc3S4=O)CC2C)c1 (stereo unspecified)	TDP1 cell CPT 5.8µM, TDP1 cell noCPT 6.5µM (no result: IL-1B inflam inh, HT1080-NT tox, HT1080 IDH1KD tx)
CSc1ccc(C(=O)C2CCCN(Cc3ccc(N4CCNC4=O)cc3)C2)cc1 (stereo unspecified)	TDP1 cell noCPT inconclusive, IL-1B inflam inh -97
CCOc1ccccc1NC(=O)C(NCC1(N2CCCCC2)CCCCC1)c1ccccc1 (stereo unspecified)	TDP1 cell CPT inconclusive, TDP1 cell noCPT 16.4µM, IL-1B inflam inh inconclusive
Cc1ccc(NC(=O)C2CCCN(S(=O)(=O)c3cccc4nsnc34)C2)cc1C (stereo unspecified)	TDP1 cell CPT inconclusive, TDP1 cell noCPT 18µM (no result: IL-1B inflam inh, HT1080-NT tox, HT1080 IDH1KD tx)
Cc1ccc(N=Nc2c(N)nn3c(C)cc(C)nc23)cc1	TDP1 cell CPT inconclusive, TDP1 cell noCPT 23.1µM
CCC(C)[C@@H](NC(=O)OC(C)(C)C)c1nnc(S(=O)(=O)Cc2cccc(C)c2)o1 (stereo partly specified)	TDP1 cell CPT 2.1µM, TDP1 cell noCPT 4.6µM, IL-1B inflam inh -116, HT1080-NT tox 18µM
O=C(CN1C(=O)C2(SCC(=O)N2c2ccc(Cl)cc2)c2ccccc21)NCCc1ccccc1 (stereo unspecified)	TDP1 cell CPT inconclusive, TDP1 cell noCPT 18µM (no result: IL-1B inflam inh, HT1080-NT tox, HT1080 IDH1KD tx)
CN(C(=O)c1cccc(NC(=O)Cc2cccc(NC(=O)C3CCCN(C(=O)CCc4ccccc4)C3)c2)c1)C1CCC1 (stereo unspecified)	TDP1 cell CPT inconclusive, TDP1 cell noCPT 21µM
CCOc1ccc(/C=C2\C(=O)c3ccccc3OC2c2ccccc2)cc1 (stereo unspecified)	TDP1 cell CPT inconclusive, TDP1 cell noCPT 18µM
O=C(Nc1ccccc1N1CCOCC1)c1ccccc1[N+](=O)[O-]	none
O=C(CC1C[C@H](C(=O)N2CCCCC2)[C@@]2(CCc3ccccc3)c3[nH]c4ccccc4c3CCN2C1=O)NCCCn1ccnc1 (stereo partly specified)	TDP1 cell CPT inconclusive, TDP1 cell noCPT inconclusive, IL-1B inflam inh inconclusive
CCCCn1nnnc1C(c1cc2ccccc2o1)N(Cc1ccccc1)Cc1ccccc1 (stereo unspecified)	TDP1 cell CPT inconclusive, TDP1 cell noCPT 18.4µM
COc1ccc(CNC(=O)C(C)OC(=O)CCN2C(=O)C3CC=CCC3C2=O)cc1 (stereo unspecified)	none
Cc1noc(C)c1C(=O)N1CCC2(CC1)CN(c1ccccn1)C2	none (no result: IL-1B inflam inh, HT1080-NT tox, HT1080 IDH1KD tx)
CCOc1ccc(CN(C)C(=O)CCl)cc1	TDP1 cell CPT 2.91µM, TDP1 cell noCPT 2.91µM, IL-1B inflam inh -102.1, HT1080-NT tox inconclusive, HT1080 IDH1KD tx inconclusive
C=C1CC[C@@H]2[C@](C)(CO)[C@H](O)CC[C@@]2(C)[C@@H]1C/C=C1/C(=O)OC[C@H]1O	TDP1 cell CPT 2.99µM, TDP1 cell noCPT 2.66µM (no result: IL-1B inflam inh, HT1080-NT tox, HT1080 IDH1KD tx)

Bioassay records: PubChem BioAssay, National Center for Advancing Translational Sciences (NCATS)
